Bioassay records deposited in PubChem BioAssay by National Center for Advancing Translational Sciences (NCATS).
This is a sample that favours compounds with a hit; in the whole collection about 0.77% have one here.
LmPK inh: inhibitors of Leishmania mexicana pyruvate kinase; AID 1721; Potency, µM (top dose mostly 57.5 µM), without a hit: top-dose activity change, negative = inhibition, hits mostly inhibitors; actives 0.37% (n = 290,000); purified LmPK, Kinase-Glo ATP luminescence, 1 h; further: on the % scale 0 is the no-effect control and ±100 the full control effect
Target sequence (Q27686 whole entry, looked up): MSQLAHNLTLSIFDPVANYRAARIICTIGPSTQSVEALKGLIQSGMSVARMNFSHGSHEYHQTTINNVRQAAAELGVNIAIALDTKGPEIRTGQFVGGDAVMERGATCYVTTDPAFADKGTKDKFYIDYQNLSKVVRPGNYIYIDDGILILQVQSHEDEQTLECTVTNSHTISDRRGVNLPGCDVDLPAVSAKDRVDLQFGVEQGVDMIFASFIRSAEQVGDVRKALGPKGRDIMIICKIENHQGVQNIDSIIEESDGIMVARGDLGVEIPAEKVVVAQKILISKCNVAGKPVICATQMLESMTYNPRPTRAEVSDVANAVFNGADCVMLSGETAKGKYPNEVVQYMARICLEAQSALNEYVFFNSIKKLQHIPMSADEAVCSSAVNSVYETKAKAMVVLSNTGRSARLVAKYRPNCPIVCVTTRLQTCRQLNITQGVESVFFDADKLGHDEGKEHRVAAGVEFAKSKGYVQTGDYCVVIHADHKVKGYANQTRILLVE
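In 50 mM imidazole pH 7.2 with 7 mM MgCl2, LmPK (0.1 nM) turned over PEP (0.5 mM) and ADP (0.1 mM) for 1 h at room temperature. Luciferase read-out of ATP.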
RE007 growth inh: less growth of the S. pombe RE007 Vpr strain; S. pombe RE007 Vpr strain, BacTiter-Glo ATP luminescence, 24 h; Potency, µM (doses to about 92.2 µM), inactives show at the top dose activity change, negative = less growth, hits mostly inhibitors; actives 0.21% (n = 360,000); active means well fitted falling curve with a large enough effect; inconclusive means small, poorly fitted or top-dose-only effect; inactive means no such curve, though single readings can be large or run the other way; further: on the % scale 0 is the no-effect control and ±100 the full control effect; nearly all actives have a fitted effect of over 50% in size
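Fission yeast RE007 carrying one integrated HIV-1 vpr copy, seeded at OD 0.01 in PMG+AL medium with 23 nL pinned compound. Grown 24 h at 30 degrees; viability read by BacTiter-Glo luminescence after 5 min.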
NS1 inh: influenza NS1 inhibition; actives 0.4% (n = 270,000); AID 2326; Potency, µM (titrated, usually from 46.1 µM), for inactives: top-dose activity, positive = more growth; calls by dose curve; further: actives are rising curves; nearly all actives have a fitted effect of over 50% in size
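Growth recovery, yeast-based: influenza A NS1 expressed in S. cerevisiae causes slow growth, and suppressors are detected by OD600. The parent strain without NS1 is used as positive control.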
TbPYK inhibitor: inhibitors of Trypanosoma brucei pyruvate kinase. Potency, µM (highest dose often 76.8 µM), for inactives: at the highest dose activity, negative = inhibition, usual class: inhibitors. actives 0.12% (n = 410,000). TbPYK enzyme, Kinase-Glo Plus ATP luminescence, 45 min. Q57TT1; further: on the % scale 0 is the no-effect control and ±100 the full control effect; nearly all actives have a fitted effect of over 50% in size
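T. brucei PYK with substrate was exposed to pin-transferred compounds across a concentration series, then started with 130 uM ADP (final). After 45 min at room temperature, Kinase-Glo Plus luminescence was read, normalized and curve-fitted.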
An asterisk follows results filed as active; u = inconclusive; x = not tested or not shown; ! = repeats disagree; [ ] = remark or other dose. Unless noted, the call rests on the fitted dose curve; in most records, active means well fitted curve in the direction sought with a large enough effect; inconclusive means small, poorly fitted or top-dose-only effect, or another doubt; inactive means no such curve, though single readings can be large; an effect the other way counts as inactive or inconclusive. Potency means the concentration at half of the fitted maximal effect.

SMILES | LmPK inh | RE007 growth inh | NS1 inh | TbPYK inhibitor
CC(C)NS(=O)(=O)c1ccc(OCC(=O)Nc2ccc3c(c2)OCO3)cc1 | 2% | -4% | x | -4%
CCC(=O)N1CCc2cc(S(=O)(=O)NC(Cc3ccccc3)C(=O)NCc3ccc(F)cc3)ccc21 (stereo not drawn) | x | x | x | 3%
NS(=O)(=O)c1ccc(-c2ccc(C=C3C(=O)NC(=O)NC3=O)o2)cc1 | -14% | 12% | 6% | 10µM*
Cc1ccc(/C=C2/NC(=O)N(c3ccccc3)C2=O)o1 | 1% | 63µM* | -24% | u
CCn1cc(-c2n[nH]c(=S)n2-c2ccc(C)cc2Br)c(=O)c2ccc(C)nc21 | 7.9µM* | -18% | -12% | u
Cc1sc2ccc3sccc3c2[n+]1C | 1% | 2% | 5% | 8.9µM*
Cc1ccc(C(=O)Nc2cc3ccccc3oc2=O)cc1 | 13µM* | 13% | 5% | u
O=C(c1cccc(F)c1)N1CCC[C@@]2(CCN(C(c3ccccc3)c3ccccc3)C2)C1 | x | x | x | -9%
COc1ccc2nc(NC(=O)c3cccs3)sc2c1 | 13µM* | u | -38% | 4%
Cc1cc(NC(=O)c2ccoc2C)no1 | 18µM* | -6% | 11% | -19%
COc1ccc(N2CSC3=C(C#N)C(c4cc(OC)c(OC)cc4OC)CC(=O)N3C2)c(OC)c1 (stereo not drawn) | -17% | 0% | -45% | 8.9µM*
CN(C)c1ccc(NC(=S)c2ccccn2)cc1 | 4.5µM* | u | -34% | u
CC#C[C@]1(O)CC[C@H]2C3CCC4=CC(=O)CCC4=C3[C@@H](c3ccc(N(C)C)cc3)C[C@@]21C (stereo partly drawn) | x | x | -39% | x
O=C(O)c1cccc(COc2ccc3c(c2)CCC3)c1 | u | 2% | -59% | -10%
CC(C)c1nnc(NC(=O)CCC(=O)N2CCN(c3ccccn3)CC2)s1 | -2% | 10% | 1µM* | -2%
CCOc1ccccc1N1CSC2=C(C#N)C(c3c(OC)ccc4ccccc34)CC(=O)N2C1 (stereo not drawn) | 4% | -6% | u | 3.5µM*
COc1ccc(-c2n[nH]c(=S)n2Cc2ccccc2)cc1OC | u | 10% | 1% | u
O=C1CC(N2CCC(O)(c3ccc(Br)cc3)CC2)C(=O)N1c1ccc(Cl)cc1 (stereo not drawn) | 1% | 10µM* | -49% | -1%
CCOC(=O)/C(=C/c1ccc(OC(=O)c2ccccc2)cc1)C(C)=O | -3% | 28µM* | -79% | -18%
COC(=O)c1cccc(-n2c(C)cc(/C=C3\SC(=O)NC3=O)c2C)c1 | x | 15% | x | -3%
CCn1cc(C(=O)OCC(=O)Nc2ccc(F)cc2F)c(=O)c2ccc(C)nc21 | x | x | x | -8%
Cc1ccc(C2=CC(C)(c3ccc(C)cc3)Nc3nc(C(F)(F)F)nn32)cc1 (stereo not drawn) | 2% | 18% | 1% | 1%
CCC(c1nnc(SCc2nc3ccccc3s2)n1Cc1ccccc1)N(C)C (stereo not drawn) | 14% | 6% | -2% | -15%
COc1ccc(OCC(=O)Nc2nccs2)cc1 | 25µM* | -6% | -7% | -25%
CCCCS(=O)(=O)/C=C\C=C/S(=O)(=O)CCCC | 13% | 8.9µM* | -84% | u
SMILES | LmPK inh | RE007 growth inh | NS1 inh | TbPYK inhibitor
CC(C)(C)c1ccc2c(c1)C(=O)c1ccccc1C2=O | u | 13% | -9% | -25%
CC(=O)c1cc(NC(=O)c2ccccc2)c(=O)oc1C | -11% | -5% | 3% | -14%
Cc1ccccc1C(=O)Nc1sc2c(c1C(=O)N1CCC(C)CC1)CCC(C)C2 (stereo not drawn) | x | x | x | 2%
CCn1c(=O)n(CC)c2cc(N3CCCCC3)c(NC(=O)Nc3cc(Cl)ccc3OC)cc21 | x | x | x | 5%
CO[C@@H]1[C@@H](OC2OC(C)C(OC3CC(C)(O)C(OC(=O)CC(C)C)C(C)O3)C(N(C)C)C2O)[C@@H](CC=O)C[C@@H](C)C(=O)/C=C\C2O[C@H]2C[C@@H](C)OC(=O)C[C@H]1OC(C)=O (stereo partly drawn) | x | x | x | -5%
COc1ccc(C(=O)/C=C/Nc2cc(C)ccn2)cc1 | 13µM* | -13% | -71% | -27%
c1ccc(-c2ccc(-c3nccc4ccccc34)[nH]2)cc1 | 25µM* | x | -70% | x
COc1nc(Cl)nc(Cl)c1Cl (tested in a mixture with another compound) | x | x | 5% | x
O=C(Oc1cccc2cccnc12)c1cccc(N2C(=O)C3C4CCC(C4)C3C2=O)c1 (stereo not drawn) | 1% | 16µM* | -19% | u
c1ccc(-c2ccc(-n3ccnc3)cc2)cc1 | -6% | 28µM* | -129% | -7%
O=C(O)/C=C/C(=O)c1ccc2c(c1)CCc1ccccc1-2 | x | u | x | 35µM*
Cc1ccccc1-n1nc2c(c1NC(=O)/C=C\c1ccc3c(c1)OCO3)CSC2 | 0% | -15% | 20% | -6%
O=C(N/C(=C\c1ccco1)C(=O)N1CCCC1)c1ccccc1 | -2% | 13% | 4% | -3%
Cc1cnc(NC(=O)C2(C)CCN2C(=O)C(C)C)s1 (stereo not drawn) | x | 29% | x | -9%
Fc1ccc(NCc2cn3ccccc3n2)cc1 | 11µM* | 2% | -5% | 6%
COc1ccc2c(c1)c(=O)c(C(=O)c1ccc(F)cc1)cn2CC(=O)Nc1ccc2c(c1)OCO2 | x | x | x | -7%
COc1ccc(CNC(=O)CCc2c(C)nc3nc(CNC(=O)OC(C)(C)C)nn3c2C)cc1 | x | x | x | -3%
N/C(=N\OC(=O)c1ccc2c(c1)OCO2)c1cccnc1 | 25µM* | u | 3% | -23%
Cc1ccc(OCC(=O)Nc2nnc(SCc3cc(=O)c4ccccc4[nH]3)s2)cc1 | x | x | x | 28µM*
CN(C)c1ccc(/C=N/NC(=O)c2ccccn2)cc1 | 13µM* | -23% | -39% | u
COc1ccc(C(=O)CCN2CCN(c3ccccc3F)CC2)cc1 | -1% | 11µM* | -34% | -4%
COc1ccc(-n2nc3c(c2NC(=O)c2cc4ccccc4oc2=O)CS(=O)(=O)C3)cc1 | x | x | 6.3µM* | x
c1ccc2c(c1)nnn2CN1CCOCC1 | x | x | 0% | x
